Structures are written as SMILES. Unmarked numbers belong to inactive results. For some of these results: Measured potencies and affinities stand elsewhere. Active and inactive are the calls of the source. Unless noted, no rule for the calls is given here.

A short description of assay [1]: antimalarial activity against Dd2 strain (AID 2302;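 active = growth inhibition above 50% at the single 2 µM test dose, taken to imply half-maximal potency below 2 µM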;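 also: 0% = DMSO untreated growth and 100% = chloroquine plus artemisinin killed control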). The note with it: P. falciparum Dd2 in RBCs, LDH growth readout, 72 h; at 2 µM; active compounds read high.
Assay [2] in a line: HepG2 cytotoxicity, primary screen, cytotoxicity control for P. falciparum antimalarial project, cell-based, ATP luminescence (AID 2303;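 active = inhibition above 50%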;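 also: 0% = DMSO wells and 100% = digitonin-killed cells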). The note with it: HepG2 viability, 24-48 h, at 10 µM, active compounds read high.
Assay [3] concerns the target L-lactate dehydrogenase (Plasmodium falciparum (isolate CDC / Honduras)) (UniProt Q27743). As to the kind of experiment: PfLDH activity inhibition – cell lysate, 3D7 strain, counter-screen for P. falciparum growth inhibition project (AID 2304).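 Also: 0% = vehicle and 100% = reference inhibitor.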 The note with it: P. falciparum 3D7 crude extract, LDH APAD/NBT absorbance; at 2 µM; active compounds read high.
A short description of assay [4]: inhibition of 3D7 malaria parasite growth – strain 3D7 (AID 2306).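 Also: 0% = DMSO wells and 100% = chloroquine plus artemisinin control wells.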 The note with it: P. falciparum 3D7 erythrocytic growth, LDH absorbance, 72 h; at 2 µM; active compounds read high.
In assay [5] the target is Calcium-dependent protein kinase 1 (Plasmodium falciparum (isolate 3D7)) (UniProt P62344). As to the kind of experiment: PfCDPK1 kinase inhibitors, biochemical, TCAMS library (AID 1159585; cut-off not given, nearly all actives have IC50 up to about 0.98 µM;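 also: inhibitors leave more ATP so luminescence rises with inhibition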). The note with it: recombinant PfCDPK1, Kinase-Glo ATP depletion luminescence.
Sequence of Calcium-dependent protein kinase 1 (Plasmodium falciparum (isolate 3D7)) (P62344 whole entry, looked up): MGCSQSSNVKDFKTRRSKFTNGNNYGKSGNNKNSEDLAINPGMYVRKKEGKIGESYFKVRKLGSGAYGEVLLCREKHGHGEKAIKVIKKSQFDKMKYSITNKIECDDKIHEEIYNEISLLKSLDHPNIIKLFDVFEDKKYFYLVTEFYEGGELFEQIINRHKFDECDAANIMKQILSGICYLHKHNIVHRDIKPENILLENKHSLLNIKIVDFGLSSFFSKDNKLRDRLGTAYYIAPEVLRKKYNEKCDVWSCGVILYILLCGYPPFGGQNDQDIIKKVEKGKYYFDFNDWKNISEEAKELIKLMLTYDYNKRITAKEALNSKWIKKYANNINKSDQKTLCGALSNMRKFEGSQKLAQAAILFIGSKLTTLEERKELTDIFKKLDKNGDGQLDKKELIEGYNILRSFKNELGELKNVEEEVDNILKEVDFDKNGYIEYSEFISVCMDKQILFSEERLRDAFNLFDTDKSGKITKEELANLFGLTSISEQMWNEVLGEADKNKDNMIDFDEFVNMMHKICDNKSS
In assay [6] the target is Plasmodium falciparum protein kinase 6 (PK6, PF3D7_1337100) (UniProt Q8IDW1). As to the kind of experiment: PfPK6 kinase inhibitors, biochemical, TCAMS library (AID 1159586). The note with it: recombinant PfPK6, Kinase-Glo ATP depletion luminescence.
Sequence of Plasmodium falciparum protein kinase 6 (PK6, PF3D7_1337100) (Q8IDW1 1-305): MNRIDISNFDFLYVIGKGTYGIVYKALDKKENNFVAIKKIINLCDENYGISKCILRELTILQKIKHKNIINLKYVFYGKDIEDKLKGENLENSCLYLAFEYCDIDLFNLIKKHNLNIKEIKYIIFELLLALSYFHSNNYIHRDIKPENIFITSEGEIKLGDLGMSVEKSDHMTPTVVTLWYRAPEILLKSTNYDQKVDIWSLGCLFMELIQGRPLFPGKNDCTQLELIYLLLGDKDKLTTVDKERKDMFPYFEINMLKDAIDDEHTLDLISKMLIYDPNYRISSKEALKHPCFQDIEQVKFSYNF
For assay [7], the target named is Protein kinase 7 (PK7), Plasmodium falciparum 3D7 (PF3D7_0213400) (UniProt Q7YTF7). As to the kind of experiment: inhibition of Plasmodium PK7 catalytic activity – biochemical, TCAMS antimalarial set, Kinase-Glo luminescence (AID 1159587). Particulars: recombinant PfPK7, Kinase-Glo ATP depletion luminescence.
Sequence of Protein kinase 7 (PK7), Plasmodium falciparum 3D7 (PF3D7_0213400) (Q7YTF7 1-343): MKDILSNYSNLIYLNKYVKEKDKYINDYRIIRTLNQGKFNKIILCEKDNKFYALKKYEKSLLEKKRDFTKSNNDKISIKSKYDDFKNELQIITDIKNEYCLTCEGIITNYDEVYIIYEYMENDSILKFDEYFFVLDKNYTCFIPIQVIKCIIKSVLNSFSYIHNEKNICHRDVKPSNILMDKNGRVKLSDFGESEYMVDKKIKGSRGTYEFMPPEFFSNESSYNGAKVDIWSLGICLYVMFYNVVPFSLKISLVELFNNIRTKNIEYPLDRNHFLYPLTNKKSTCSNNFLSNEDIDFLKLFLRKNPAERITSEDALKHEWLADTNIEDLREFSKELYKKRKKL
The target in assay [8] is Calcium-dependent protein kinase 4 (Plasmodium falciparum (isolate 3D7)) (UniProt Q8IBS5). As to the kind of experiment: PfCDPK4 kinase inhibitors, biochemical, TCAMS library (AID 1159588; cut-off not given, nearly all actives have IC50 up to about 0.91 µM). Particulars: recombinant PfCDPK4, Kinase-Glo ATP depletion luminescence.
Sequence of Calcium-dependent protein kinase 4 (Plasmodium falciparum (isolate 3D7)) (Q8IBS5 whole entry, looked up): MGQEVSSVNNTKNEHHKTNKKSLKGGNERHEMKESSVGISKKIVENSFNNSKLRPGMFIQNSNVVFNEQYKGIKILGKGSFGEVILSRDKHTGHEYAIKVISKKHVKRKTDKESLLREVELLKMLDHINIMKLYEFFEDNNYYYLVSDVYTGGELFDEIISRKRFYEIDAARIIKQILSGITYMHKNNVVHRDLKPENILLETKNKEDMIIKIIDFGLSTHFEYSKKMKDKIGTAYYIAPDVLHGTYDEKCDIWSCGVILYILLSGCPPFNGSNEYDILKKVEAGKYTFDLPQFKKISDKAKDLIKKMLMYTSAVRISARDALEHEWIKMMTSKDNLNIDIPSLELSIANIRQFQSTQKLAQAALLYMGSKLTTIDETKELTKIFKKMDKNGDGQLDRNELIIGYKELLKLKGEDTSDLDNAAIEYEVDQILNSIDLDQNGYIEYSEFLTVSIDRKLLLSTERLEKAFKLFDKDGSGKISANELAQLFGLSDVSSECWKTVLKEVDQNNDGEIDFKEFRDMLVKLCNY

Sequence of L-lactate dehydrogenase (Plasmodium falciparum (isolate CDC / Honduras)) (Q27743 whole entry, looked up): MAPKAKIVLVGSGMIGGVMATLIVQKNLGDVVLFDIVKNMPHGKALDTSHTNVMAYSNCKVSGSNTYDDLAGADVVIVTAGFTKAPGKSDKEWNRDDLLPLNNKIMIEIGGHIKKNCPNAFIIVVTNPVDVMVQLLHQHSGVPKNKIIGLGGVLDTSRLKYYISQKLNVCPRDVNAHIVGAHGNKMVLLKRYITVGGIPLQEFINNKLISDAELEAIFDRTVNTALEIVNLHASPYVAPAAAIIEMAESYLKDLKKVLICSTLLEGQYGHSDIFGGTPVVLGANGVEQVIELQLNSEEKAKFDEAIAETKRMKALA

As to `CS(=O)(=O)CCNCc1cccc(-c2cc3c(Nc4ccc(OCc5ccccc5)cc4)ncnc3cn2)c1`, the growth inhibition in assay [1] is 26%; in assay [4] it was 101% (active). Further, the values for the inhibition in assay [2] and in assay [3] were 3% and 2%, respectively. Also, the result in assay [5], in assay [6], in assay [7] and in assay [8] was inactive.
`Cc1ccc(Cn2ncc(NC3CCNCC3)c(Cl)c2=O)cc1NC(=O)Nc1ccc(-c2ccccc2)cc1`: the growth inhibition in assay [1] is 61% (active); in assay [4], 99% (active). Also, the inhibition in assay [2] is 18%; in assay [3] it was -2%. For the same compound, the outcome in assay [5], in assay [6], in assay [7] and in assay [8] was inactive.
As for `Cc1cccc(CNc2nc(C)cc(N[C@@H](Cc3ccccc3)C(=O)NCCc3ccccc3)n2)c1`, the growth inhibition is 85% (active) in assay [1] and 99% (active) in assay [4]. Further, the inhibition in assay [2] was 24%; in assay [3], 2%. Further, the result in assay [5], in assay [6], in assay [7] and in assay [8] was inactive.
For `Cc1c(C)n(Cc2ccccc2)c2ncnc(OC3CCN(CC(=O)NCC4CC4)CC3)c12`, the results for the growth inhibition in assay [1] and in assay [4] were 79% (active) and 92% (active), respectively. In addition, the inhibition in assay [2] is 17%; in assay [3] it was -3%. For the same compound, the outcome in assay [5], in assay [6], in assay [7] and in assay [8] was inactive.
On to `N#Cc1ccc(-c2ccc(C(=O)NCCCCN3CCC(c4nc5ccccc5[nH]4)CC3)cc2)cc1`, for which the growth inhibition was 13% in assay [1] and 92% (active) in assay [4]. Further, the values for the inhibition in assay [2] and in assay [3] were 43% and 4%, respectively. Further, the outcome in assay [5], in assay [6], in assay [7] and in assay [8] was inactive.
Take `CCN(CC)CCN(Cc1ccc(-c2ccc(C(F)(F)F)cc2)cc1)C(=O)CN1C(CCc2cccc(F)c2F)=NS(=O)(=O)c2ccccc21`: the growth inhibition in assay [1] was 49%; in assay [4], 101% (active). The inhibition is 36% in assay [2] and -1% in assay [3]. Moreover, the outcome in assay [5], in assay [6], in assay [7] and in assay [8] was inactive.
Regarding `CCN(CC)CCOc1cc2c(cc1Br)-c1cc(Br)c(OCCN(CC)CC)cc1C2=NO`, the growth inhibition in assay [1] was 98% (active); in assay [4], 100% (active). In addition, the inhibition in assay [2] is 99% (active); in assay [3], -3%. Also, the outcome in assay [5], in assay [6], in assay [7] and in assay [8] was inactive.
For the compound `COc1cc2nc(NCC3CCCO3)n3nc(-c4ccccc4)nc3c2cc1OC` (stereo not given), the growth inhibition was 97% (active) in assay [1] and 92% (active) in assay [4]. The inhibition was -9% in assay [2] and -7% in assay [3]. Further, the outcome in assay [5], in assay [6], in assay [7] and in assay [8] was inactive.
For the compound `CCN(CC)C(=NCCCCCCN=C(/N=C(\N)Nc1ccc(Cl)c(Cl)c1)N(CC)CC)/N=C(\N)Nc1ccc(Cl)c(Cl)c1`, the figures for the growth inhibition in assay [1] and in assay [4] were 90% (active) and 94% (active), respectively. In addition, the results for the inhibition in assay [2] and in assay [3] were 1% and -3%, respectively. Also, the outcome in assay [5], in assay [6], in assay [7] and in assay [8] was inactive.
In the case of `O=C(Nc1cccc(-c2csc(NC(=O)c3ccc4ccccc4c3)n2)c1)c1ccc2ccccc2c1`, the growth inhibition in assay [1] is 35%; in assay [4], 89% (active). Also, the results for the inhibition in assay [2] and in assay [3] were 3% and -2%, respectively. The result in assay [5], in assay [6], in assay [7] and in assay [8] was inactive.
As to `CC(C)c1ccc(C2CCN(CCCCNC(=O)c3ccc(NC(=O)c4ccc(C(F)(F)F)cc4)cc3)CC2)c(O)c1`, the values for the growth inhibition in assay [1] and in assay [4] were 100% (active) and 99% (active), respectively. For the same compound, the inhibition in assay [2] was 47%; in assay [3], 7%. The result in assay [5], in assay [6], in assay [7] and in assay [8] was inactive.
As to `COc1ccc(CNCc2cccc(-c3csc(-c4nc5ccccc5[nH]4)c3)c2)cc1`, the growth inhibition in assay [1] was 22%; in assay [4], 100% (active). For the same compound, the inhibition in assay [2] is 17%; in assay [3], -1%. The outcome in assay [5], in assay [6], in assay [7] and in assay [8] was inactive.
For the compound `O=C(NCCN1CCCC1)c1ccc(-c2ccc(-c3nc4ccccc4[nH]3)s2)cc1`, the growth inhibition in assay [1] is 3%; in assay [4], 92% (active). The values for the inhibition in assay [2] and in assay [3] were 22% and -2%, respectively. For the same compound, the outcome in assay [5], in assay [6], in assay [7] and in assay [8] was inactive.
For the compound `O=C(/C=C/c1ccc(C(F)(F)F)cc1)NCCCCCN1CCCN(C(=O)Nc2ccc(Cl)c(C(F)(F)F)c2)CC1`, the growth inhibition is 31% in assay [1] and 99% (active) in assay [4]. For the same compound, the inhibition was 64% (active) in assay [2] and 4% in assay [3]. In addition, the result in assay [5], in assay [6], in assay [7] and in assay [8] was inactive.
For the compound `N#Cc1ccc(-n2cc(C(=O)Nc3ccc4c(c3)CCN(C3CCC3)CC4)c(C(F)(F)F)n2)cc1`, the values for the growth inhibition in assay [1] and in assay [4] were 99% (active) and 102% (active), respectively. The inhibition in assay [2] is 37%; in assay [3], -2%. Moreover, the result in assay [5], in assay [6], in assay [7] and in assay [8] was inactive.
For `CC(C)c1sc(N2CCN(C)CC2)nc1C(=O)NCCc1cccc(Cl)c1`, the values for the growth inhibition in assay [1] and in assay [4] were 15% and 91% (active), respectively. Besides, the inhibition in assay [2] is 9%; in assay [3], -1%. Further, the outcome in assay [5], in assay [6], in assay [7] and in assay [8] was inactive.
In the case of `O=C(Nc1ccc(OC2CCN(Cc3ccsc3)C2)c(Cl)c1)c1ccc(F)cc1` (stereo not given), the growth inhibition in assay [1] is 73% (active); in assay [4] it was 89% (active). For the same compound, the inhibition in assay [2] is -3%; in assay [3], -8%. The outcome in assay [5], in assay [6], in assay [7] and in assay [8] was inactive.
With `COc1cc2ccccc2c(OC)c1CNCCCCCCNCc1c(OC)cc2ccccc2c1OC`, the growth inhibition in assay [1] is 91% (active); in assay [4], 93% (active). In addition, the inhibition is 100% (active) in assay [2] and 0% in assay [3]. The result in assay [5], in assay [6], in assay [7] and in assay [8] was inactive.
In the case of `O=C(NCc1ccc(Cl)c(Cl)c1)c1cccc(C2CCCN(Cc3ccc4nc[nH]c4c3)C2)c1` (stereo not given), the growth inhibition is 30% in assay [1] and 95% (active) in assay [4]. In addition, the inhibition in assay [2] is 3%; in assay [3] it was 5%. In addition, the outcome in assay [5], in assay [6], in assay [7] and in assay [8] was inactive.
In the case of `COc1ccc([N+](=O)[O-])cc1N(Cc1ccccc1-c1ccccc1)S(=O)(=O)c1ccc(C(F)(F)F)cc1`, the growth inhibition was 66% (active) in assay [1] and 96% (active) in assay [4]. The inhibition in assay [2] is 3%; in assay [3] it was -2%. Moreover, the result in assay [5], in assay [6], in assay [7] and in assay [8] was inactive.

The values above are taken from PubChem BioAssay.
